Out of some 330,000 compounds screened, about 1,900 (0.58%) were called active. Another 4% or so got no clear call; they are omitted. A selection follows. Potency and affinity values are given separately. A number with no mark means an inactive call. No stated cut-off is given here; in the data, inconclusive means inhibition above about 70% without an active follow-up result; inactive means below that.
test: M. tuberculosis growth inhibition, HTS (AID 449762);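 further: bacterial growth assessed after seven days of incubation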; conditions: M. tuberculosis H37Rv growth inhibition, 7H9 media; at 25 µM; stronger effect = higher value

Row | Structure (SMILES) | inhibition
1 | CC(Oc1ccc(Cl)cc1)C(=O)N(C)CC(=O)Nc1ccc(N2CCOCC2)cc1 (configuration not stated) | -7.54%
2 | COc1ccc(C(=O)N/N=C/c2ccc(OC)c(CN3CCCc4ccccc43)c2)cc1 | 8.38%
3 | CC1=CC(C)(C)Nc2ccc(OC(=O)c3ccco3)cc21 | 4.65%
4 | O=C(Oc1cccc(OC(=O)c2ccco2)c1)c1ccco1 | 14.2%
5 | O=C(NCCCN1CCOCC1)Nc1ccc(Cc2ccc(NC(=O)NCCCN3CCOCC3)cc2)cc1 | -4.04%
6 | O=C(O)c1cccnc1SCC(=O)N1CCCc2ccccc21 | -17%
7 | COc1ccccc1N1CCN(C(=O)CNC(=O)c2ccc(Cl)cc2Cl)CC1 | 4.89%
8 | CC[n+]1c(/C=C/N(C)c2ccccc2)sc2ccc(Cl)cc21 | 0.95%
9 | CCn1c(/C=C/N(C)c2ccccc2)[n+](CC)c2ccc(Cl)cc21 | 0.68%
10 | CCCC(C)NC(=O)c1c2c(nc3ccccc13)CCC2 (configuration not stated) | -4.36%
11 | O=C(Oc1cc2oc(=O)c3c(c2cc1Cl)CCCC3)c1cccs1 | 9.78%
12 | Cc1cc(OC(=O)c2ccco2)c2c3c(c(=O)oc2c1)CCC3 | -2.68%
13 | CN(C)c1c(N)c(=O)oc2ccccc12 | -9.33%
14 | CCCCNc1c(-c2ccc(OC)c(SC3CCCCC3)c2)nc2ccc(Cl)cn12 | 8.29%
15 | COc1ccc(-c2nc3ccc(C)cn3c2NCc2ccccc2)cc1SC1CCCCC1 | 5.05%
16 | CN(CC(O)COCc1ccccc1F)C1CCCCC1 (configuration not stated) | -0.04%
17 | Cc1ccc(C(=O)O/N=C\c2ccc(N3CCOCC3)c([N+](=O)[O-])c2)cc1 | 0.26%
18 | O=C(O/N=C\c1ccc(N2CCCCC2)c([N+](=O)[O-])c1)c1c(F)cccc1F | 2.52%
19 | O=C(Cn1cnc([N+](=O)[O-])n1)c1ccccc1 | 0.7%
20 | COc1ccc(Nc2cc(Nc3cccc(OC)c3)ncn2)cc1 | 0.6%
21 | O=C(O)c1cccc(N/N=C/c2ccc(OC(F)(F)F)cc2)c1 | 4.3%
22 | Cc1nc2scc(-c3ccc(C(C)C)cc3)c2c(=O)n1N | 6.8%
23 | Cc1nc2scc(-c3ccc(Cl)cc3)c2c(=O)n1N | -5.38%
24 | CCOc1ccc(N2C(=O)CCC2=O)cc1 | -7.32%
25 | C1=Nc2ccccc2CN1c1ccccc1 | -10.9%

Row | Structure (SMILES) | inhibition
26 | CCCc1cc(N2CCC(C(N)=O)CC2)nc(-c2ccccc2)n1 | 5.28%
27 | Nc1nc2ccccc2n1/N=C/c1cccnc1 | -4.9%
28 | COc1ccc(/C=N/n2c(N)nc3ccccc32)cc1OC | 4.73%
29 | Cc1ccc(C(=O)Nc2nc(C(C)(C)C)cs2)s1 | 56.8%
30 | Cc1ccc2nc(-c3ccc(NS(C)(=O)=O)cc3)cc(-c3ccccc3)c2c1 | 0.07%
31 | Clc1ccc2nc(-c3ccncc3)cc(-c3ccccc3)c2c1 | 3.77%
32 | COc1ccc(S(=O)(=O)N2CCN(C(=O)c3ccco3)CC2)cc1C(C)(C)C | -13.2%
33 | Cc1cc(C)nc(Sc2ccc([N+](=O)[O-])cc2[N+](=O)[O-])n1 | 0.29%
34 | Cc1cccc(Sc2ccc([N+](=O)[O-])cc2[N+](=O)[O-])n1 | 19.9%
35 | C/C(=C\C(=O)c1ccc(C)o1)Nc1ccc(C(=O)O)cc1C | -5.52%
36 | COc1ccc(OC)c(N/C(C)=C/C(=O)c2ccc(C)o2)c1 | 5.43%
37 | Cc1nc2sccn2c1-c1csc(NCc2ccccc2)n1 | 54.7%
38 | Cc1ccn2c(-c3csc(NCc4ccco4)n3)c(C)nc2c1 | 7.31%
39 | O=C(COC(=O)CCN1C(=O)c2ccccc2C1=O)Nc1ccccc1[N+](=O)[O-] | -0.89%
40 | Cc1ccc(NC(=O)C2C3/C=C\CCCCC32)cc1 (configuration not stated) | -6.56%
41 | O=C(Nc1ccccc1)C1C2/C=C\CCCCC21 (configuration not stated) | 5.24%
42 | Cc1cc(F)ccc1S(=O)(=O)N1CCCOC1CNC(=O)C(=O)NC1CCCCC1 (configuration not stated) | -6.82%
43 | CCOC(=O)N1CCN(c2c(NCCCN3CCCCCC3)c(=O)c2=O)CC1 | 1.01%
44 | CCOC(=O)/C(=N/Nc1ccccc1OC)N1CCCc2ccccc21 | 0.45%
45 | CCOC(=O)/C(=N/Nc1ccccc1)N1CCCc2ccccc21 | 0.18%
46 | Cc1ccc(S(=O)(=O)Cc2sc3ccccc3[n+]2C)cc1 | -1.05%
47 | COc1ccc(NC(=O)C(CC(=O)O)Cc2ccccc2)cc1 (configuration not stated) | -9.83%
48 | Cc1ccc(SCCNC(=O)/C=C/c2ccc(Cl)cc2)cc1 | -7.24%
49 | CC(=O)c1ccc(-c2ccc(/C=C(/Sc3n[nH]c(C)n3)C(=O)O)o2)cc1 | -2.81%
50 | Cc1nc(S/C(=C/c2ccc(-c3ccc(C(=O)O)cc3)o2)C(=O)O)n[nH]1 | -0.51%

Row | Structure (SMILES) | inhibition
51 | CCCN1CCN(C(=O)c2ccc(CS(=O)c3ccc(Cl)cc3)o2)CC1 (configuration not stated) | -5.84%
52 | Cc1ccc(C(=O)N(c2ccccn2)C(C)c2ccco2)cc1C (configuration not stated) | 6.78%
53 | c1ccc(-c2nc(CSc3nnc(-c4cccs4)o3)cs2)cc1 | 3.49%
54 | Cc1ccc(Nc2nc(CSc3n[nH]c(N)n3)cs2)cc1 | 0.79%
55 | CCc1ccc(NC(=O)C(NS(=O)(=O)c2ccc3c(c2)CCN3C(C)=O)C(C)C)cc1 (configuration not stated) | 0.33%
56 | Cc1ccc(Nc2nc(N)c3ccccc3n2)cc1Cl | 11.2%
57 | CCN(CC)c1nc(Nc2ccc([N+](=O)[O-])cc2)nc(N(CC)CC)n1 | 6%
58 | Cc1ccc(NC(=O)c2ccsc2)cc1NS(C)(=O)=O | -6.89%
59 | C=CCc1c(C)nc(C)nc1N/N=C/c1ccc([N+](=O)[O-])cc1 | -6.42%
60 | CN1CCN(C(=O)CCn2c(=O)c3cccn3c3cccnc32)CC1 | 6.95%
61 | O=C(Cn1c(=O)c2cccn2c2cccnc21)N1CCN(c2ccc(Cl)cc2)CC1 | 0.96%
62 | Cc1cc2nc(C3CCN(Cc4nnnn4Cc4ccccc4)CC3)[nH]c2cc1C | 34%
63 | Cc1ccc(CN2CCC(c3nc4ccc(Cl)cc4[nH]3)CC2)cc1 | 2.51%
64 | CC(=O)Nc1ccc(SCC(=O)Nc2sccc2C#N)cc1 | -2.99%
65 | O=C(OCC(=O)c1c[nH]c2ccccc12)c1cncc(Br)c1 | -0.17%
66 | O=C(OCC(=O)c1c[nH]c2ccccc12)c1ccc(Br)o1 | 5.56%
67 | CCOC(=O)c1c(NC(=O)c2ccccc2C(=O)O)sc2c1CCC2 | -2.86%
68 | CCOC(=O)c1c(NC(=O)c2ccccc2C(=O)O)sc2c1CCCC2 | -6.92%
69 | CCN1CCN(CC(O)COc2ccc(C)c(C)c2)CC1 (configuration not stated) | 4.44%
70 | COC(=O)c1sccc1NC(=O)c1ccccc1C(=O)O | 1.76%
71 | CCn1nc(NC(=O)c2ccncc2)c2cc3ccccc3nc21 | 2.23%
72 | CCn1nc(NC(=O)c2ccncc2)c2cc3ccc(C)cc3nc21 | 4.05%
73 | O=C(Nc1ccccc1C(=O)O)c1cc(S(=O)(=O)N2CCCCC2)c(Cl)cc1Cl | -1.16%
74 | CCn1c2ccc(CC(=O)O)cc2c2cc(CC(=O)O)ccc21 | -11.4%
75 | COc1ccc(NC(=O)CN2CCN(CC(=O)Nc3ccccc3F)CC2)c(OC)c1 | -3.25%

Row | Structure (SMILES) | inhibition
76 | Cc1ccc(NC(=O)c2nc[nH]c2C(=O)NCCCNC(=O)c2[nH]cnc2C(=O)Nc2ccc(C)cc2)cc1 | 5.52%
77 | c1ccc(Nc2ccc(-n3ccnc3)nn2)cc1 | -2%
78 | Cc1ccc(Nc2ccc(-n3ccnc3)nn2)cc1C | -0.37%
79 | COCc1cc(=O)[nH]c(/N=C(\N)Nc2ccc(C)cc2)n1 | -14.4%
80 | Cc1nn(C)c(C)c1Nc1ccc(N2C(=O)C3C4C=CC(C4)C3C2=O)cc1[N+](=O)[O-] (configuration not stated) | 10.1%
81 | CCCn1nnnc1SCC(=O)N1C(C)CCCC1C (configuration not stated) | 5.01%
82 | COc1ccccc1COCC(O)CNCCc1ccc(C(F)(F)F)cc1 (configuration not stated) | 1.34%
83 | COc1ccc(C(OCC(O)CNCCc2ccccc2)c2ccc(OC)cc2)cc1 (configuration not stated) | 19.9%
84 | O=C(O)CCn1nnc(-c2ccccc2)n1 | -0.81%
85 | COc1ccc(OCC(=O)N(Cc2ccco2)C2CCS(=O)(=O)C2)cc1 (configuration not stated) | 3.83%
86 | Cc1ccc(S(=O)(=O)N2CCCCC2)cc1NC(=O)C1CCC1 | 0.72%
87 | Cc1ccc(-c2nc3ccccc3c(=O)o2)cc1 | 12.5%
88 | Cc1ccc(-c2nc3ccsc3c(=O)[nH]2)cc1 | 5.58%
89 | C=CCN1C(=O)/C(=C/c2cccs2)S/C1=N\S(=O)(=O)c1ccc(F)cc1 | 0.38%
90 | COc1ccc(NC(=O)CCNC(=O)C2CCN(S(=O)(=O)c3ccc(OC)cc3)CC2)cc1 | 10.1%
91 | O=C(COc1cc(O)c2c(=O)cc(-c3ccccc3)oc2c1)c1ccccc1 | -3.97%
92 | CC(C)(C)OC(=O)COc1cc(O)c2c(=O)cc(-c3ccccc3)oc2c1 | 39.4%
93 | CSc1nnc(-c2cc(Br)ccc2N=Cc2c(C)[nH]n(-c3ccccc3)c2=O)c(=O)[nH]1 | 4.16%
94 | O=[N+]([O-])c1c(Nc2ccccc2O)cc(N2CCOCC2)c2nonc12 | 0.81%
95 | CCOC(=O)C1CCCN(S(=O)(=O)c2ccc(-c3cc(C)no3)s2)C1 (configuration not stated) | 3.93%
96 | CCO[C@@H]1OC(C(=O)NCc2nc3ccccc3[nH]2)=C[C@H](c2ccccc2)[C@H]1CCCO | 10.6%
97 | CCO[C@H]1OC(C(=O)NCc2nc3ccccc3[nH]2)=C[C@@H](c2ccccc2)[C@@H]1CCCO | -4.83%

Reference: PubChem BioAssay AID449762 (Southern Research Specialized Biocontainment Screening …, 2010)
